Measured values: PubChem BioAssay

test: calcein-AM signal in unstimulated myeloma cells – cell-based, calcein-AM fluorescence, 48 h, PK04 Diversity Set, profiling panel (AID 1166); conditions: RPMI8226 myeloma viability, higher = more signal;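 note: cells grown under basal conditions without added stimulus; test concentration not given here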

Row | Compound | z-score
1 | CN1CCC(CCCO)=CC1c1ccc(CN2CCCC2)cc1 (stereo unspecified) | 0.559
2 | C=C[C@H](C)[C@@H](O)c1ccc(O)c2ccccc12 | -1.55
3 | COCCOC(=O)N1C(=O)[C@@]2(c3cc(C#CC4=CCCCC4)ccc31)[C@H](C(=O)N1CCc3cc(OC)c(OC)cc3C1)[C@H]1C(=O)O[C@H](c3ccccc3)[C@H](c3ccccc3)N1[C@@H]2c1ccccc1OCCO | -1.06
4 | COC(=O)C1=CC(CCCO)=CC(C2CC2)N(Cc2sc3ccccc3c2Cl)C=C1C(=O)OC (stereo unspecified) | -4.06
5 | NC(=O)NCC#Cc1ccc2c(c1)[C@]1(C(=O)N2)[C@H](C(=O)N2CCCCCCC2)[C@H]2C(=O)O[C@H](c3ccccc3)[C@H](c3ccccc3)N2[C@@H]1c1ccc(OCCO)cc1 | -0.365
6 | COc1ccccc1CN1C(=O)c2ccccc2[C@@H](C(=O)NCCN2CCOCC2)[C@@H]1c1ccc(CO)cc1 | -0.55
7 | O=c1cccc(C=Cc2ccccc2)o1 | -0.743
8 | C=C[C@@H](COC(C)=O)N(Cc1ccc([N+](=O)[O-])cc1)S(=O)(=O)c1ccc(Br)cc1 | 0.647
9 | CC(C)C(=C=CC[C@@H](O)c1ccccc1OCCO)C[C@@H](O)c1ccccn1 | 0.0845
10 | CCCCC=C[C@@H](NC(=O)c1ccc(C(=O)OC)cc1)c1ccccc1 | -2.6
11 | O=c1oc(-c2ccccc2)nc2cc(Br)ccc12 | -0.633
12 | C=CC(COC(C)=O)NS(=O)(=O)c1ccc(Br)cc1 (stereo unspecified) | -0.453
13 | CS(=O)(=O)CCOC(=O)C1=CC(CCCO)=CC(c2cccs2)N(Cc2cc3c(cc2Br)OCO3)C=C1C(=O)OCCS(C)(=O)=O (stereo unspecified) | 0.377
14 | CCC[C@@H]1C=C(C(=O)O)[C@H](c2ccc(C)cc2)N1S(=O)(=O)c1ccc(C)cc1 | 0.101
15 | CC(C)NC(=O)[C@@H]1c2ccccc2C(=O)N(Cc2ccccc2)[C@H]1c1ccc(CO)cc1 | -0.238
16 | Cc1ccc(S[C@]2(C(=O)NCc3ccccc3)CC(=O)N(Cc3ccccc3)[C@@H]2c2ccc(CO)cc2)cc1 | -0.615
17 | COC(=O)c1ccc(C(O)C2C=CC3C(=O)N(C)C(=O)C3N2NC(=O)OC(C)(C)C)o1 (stereo unspecified) | -0.342
18 | COc1ccc(C(=O)Nc2cccc(CN3C(=O)[C@]4(O[C@H](CC(=O)N5CCC[C@H]5CO)[C@@H]([Si](C)(C)c5ccc(OC)cc5)[C@@H]4C)c4ccccc43)c2)cc1 | -4.33

Row | Compound | z-score
19 | CC(C)Cc1ccc(CN2CC[C@@H](NS(=O)(=O)c3ccccc3)C2)cc1 | -3.72
20 | C=CCC(OC(C)=O)[C@@H]1[C@@H](N(Cc2cccc3ccccc23)C(=O)c2cccc3ccccc23)c2cc(OCCCO)ccc2N1C(=O)c1ccc2ccccc2n1 (stereo partly specified) | -0.128
21 | COCCOC(=O)N1C(=O)[C@@]2(c3cc(C#CCNC(N)=O)ccc31)[C@H](c1ccc(OCCO)cc1)N1[C@H](c3ccccc3)[C@H](c3ccccc3)OC(=O)[C@H]1[C@@H]2C(=O)N1CCc2cc(OC)c(OC)cc2C1 | -0.172
22 | O=C1C=CC(=O)[C@@H]2CC(COc3ccccc3)=C3[C@@H](CCc4ccccc4)OB(O)C[C@@H]3[C@H]12 | -3.95
23 | [N-]=[N+]=NCc1ccccc1[C@@H]1OC(c2ccc(OCCCO)cc2)=N[C@]1(Cc1ccccc1N=[N+]=[N-])C(=O)NCc1ccccc1 | 0.22
24 | NCCCCCCNC(=O)[C@H]1C[C@H]2C(=O)NCC(=O)N2[C@H]1c1cccc(OCCO)c1 | 0.554
25 | CCCCCN1CC=CC23O[C@@H]4/C=C\CCC(C)OC(=O)C4[C@H]2C(=O)N(CCCCCO)[C@@H]3C1=O (stereo partly specified) | -0.0704
26 | O=C(NCc1ccccc1)[C@]1(CCS(=O)(=O)c2ccccc2)N=C(c2ccc(OCCCO)cc2)O[C@@H]1c1ccccc1 | -0.651
27 | C=CC(=C)C1=CCO[C@@H]1[C@H]1CCCN1S(=O)(=O)c1ccccc1[N+](=O)[O-] | -1.07
28 | COc1ccc(C(=O)Nc2cccc(CN3C(=O)[C@@]4(O[C@@H](CCn5cc(CCO)nn5)[C@H]([Si](C)(C)c5ccc(OC)cc5)[C@H]4C)c4ccccc43)c2)cc1 | -4.33
29 | CCCC[C@H]1OB(O)C[C@H]2C1=C(C)C[C@H]1C(=O)N(Cc3ccccc3)C(=O)[C@H]12 | -0.0458
30 | COc1ccc(NN2C(C(O)c3ccc(OC)c(OCc4ccccc4)c3)C=CC3C(=O)N(C4CCCCC4)C(=O)C32)cc1 (stereo unspecified) | 0.0417
31 | COCC(=C=CC[C@H](O)c1ccc(OCCO)cc1)C[C@H](O)c1cc(Cl)cc(Cl)c1O | -0.638
32 | O=C/C=C/c1ccc2c(c1)OCO2 | 0.658
33 | Cc1ccc(S[C@]2(C(=O)NCC(C)C)CC(=O)N(Cc3ccccc3Cl)[C@@H]2c2ccc(CO)cc2)cc1 | 0.845
34 | CN(C)C(=O)[C@]1(CCC(=O)OC(C)(C)C)N=C(c2ccc(OCCCO)cc2)O[C@@H]1c1ccccc1N=[N+]=[N-] | 0.0141
35 | [N-]=[N+]=NCc1ccccc1C[C@]1(C(=O)NCCN2CCOCC2)N=C(c2ccc(OCCCO)cc2)O[C@H]1c1ccccc1N=[N+]=[N-] | -0.806
36 | O=C1O[C@H](c2ccccc2)[C@H](c2ccccc2)N2[C@H]1[C@@H](C(=O)Nc1nc3ccccc3s1)[C@]1(C(=O)Nc3ccccc31)[C@H]2c1ccc(O)cc1 | -4.51
